Several values for one entry are separate records, joined by “and”; a condition that tells them apart may be missing. Identical values can stand only once. Inconclusive results are not listed. Activity calls are given as the source filed them. Unless noted, the call rests on the fitted dose curve; in most records, active means well fitted curve in the direction sought with a large enough effect; inconclusive means small, poorly fitted or top-dose-only effect, or another doubt; inactive means no such curve, though single readings can be large; an effect the other way counts as inactive or inconclusive.

Test [1] concerns Zika virus NS2B-NS3 protease (linked construct). In words: Primary screen NINDS Rhodamine qHTS for Zika virus inhibitors (AID 1347160). Further: nearly all actives have a fitted effect of over 55% in size. Further: potency means the concentration at half of the fitted maximal effect. A digest of the protocol: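 In 10 mM Tris-HCl pH 8.0 containing 0.01% Tween 20, linked NS2B-NS3 protease (25 nM final) is exposed to test compounds for 15 min. Cleavage of 1.5 microM Rhodamine110 substrate is tracked by fluorescence over 15 min.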
On the technique in general: Quantitative high-throughput screening tests each substance at several concentrations.

Test [2] concerns the target Luciferin 4-monooxygenase (Photinus pyralis) (UniProt P08659). In words: Primary firefly luciferase (FLuc) qHTS assay for identification of artifact compounds. (AID 1845220). Further: nearly all actives have a fitted effect of over 60% in size. A digest of the protocol:
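Enzymatic FLuc inhibition assay: compounds pre-exposed to luciferin/ATP (10 uM each) for 15 min, then purified P. pyralis enzyme at 10 nM added. Read-out: luminescence at 5 min.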

Test [3] is described as follows: Primary fluorescence-based thiol-reactive (MSTI) qHTS assay for identification of artifact compounds. (AID 1845221).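 Further: thiol-reactive compounds lower the probe fluorescence signal; nearly all actives have a fitted effect of over 65% in size.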 A digest of the protocol: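 Curve-fitted percent inhibition (4-parameter Hill) derived from fluorescence, Ex 525/Em 598 nm, scaled with Acetyl-MSTI and MSTI; 1 h incubation at room temperature.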
For test [4], the system named is Nanoluciferase (engineered Oplophorus gracilirostris luciferase). In words: Primary Nanoluciferase (NLuc) qHTS assay for identification of artifact compounds. (AID 1845222).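 Further: NLuc secreted into diluted conditioned medium of S16 cells; 0% = DMSO and -100% = no enzyme.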 A digest of the protocol:
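S16 cell supernatant NLuc, 1:55; cpds qHTS; 15 min RT dark; Nano-Glo substrate 1:100, 5 min; luminescence; Hill fit of % inhibition.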

The test system of test [5] is C33A. In words: Primary qHTS to identify gynecologic anti-cancer compounds using libraries of approved drugs and bioactive compounds (AID 1345084). Further: on the % scale 0 is the no-effect control and ±100 the full control effect; nearly all actives have a fitted effect of over 55% in size. As to conditions: Gynecologic cancer cell panel viability, ATPlite luminescence, 48 h; series mostly up to 57.5 µM. A digest of the protocol: (§1)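 Cytotoxicity screen measuring ATP content by luciferase luminescence. Each compound is applied at five concentrations for 48 h at 37 C with 5% CO2.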

Test [6] concerns CASKI. The test is described as above. As to conditions: Gynecologic cancer cell panel viability, ATPlite luminescence, 48 h; series mostly up to 57.5 µM. A digest of the protocol: as §1
In general terms: In ATP-based viability assays light output follows the ATP content of the culture.

For test [7], the system named is Es-2. Described as above. The conditions noted are these: Gynecologic cancer cell panel viability, ATPlite luminescence, 48 h; series mostly up to 57.5 µM. A digest of the protocol:
as §1

The test system of test [8] is HeLa. The test is described as above. As to conditions: Gynecologic cancer cell panel viability, ATPlite luminescence, 48 h; series mostly up to 57.5 µM. A digest of the protocol: as §1
In test [9] the test system is Hek293T. Described as above. The conditions noted are these: Gynecologic cancer cell panel viability, ATPlite luminescence, 48 h, control line for the selectivity index; series mostly up to 57.5 µM. A digest of the protocol:
as §1

Test [10] relates to OV90. The test is described as above. As to conditions: Gynecologic cancer cell panel viability, ATPlite luminescence, 48 h; series mostly up to 57.5 µM. A digest of the protocol: as §1
Test [11] relates to Tov112D. The test is described as above. The conditions noted are these: Gynecologic cancer cell panel viability, ATPlite luminescence, 48 h; series mostly up to 57.5 µM. A digest of the protocol:
as §1

In test [12] the test system is Zika virus NS2B-NS3 protease (unlinked complex). In words: Primary screen GU Rhodamine qHTS for Zika virus inhibitors: Unlinked NS2B-NS3 protease assay (AID 1347159). Further: nearly all actives have a fitted effect of over 60% in size. Further: potency means the concentration at half of the fitted maximal effect. A digest of the protocol: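 Percent inhibition derives from the 15-min fluorescence change (ex 480, em 540 nm), normalized to no-enzyme and no-inhibitor wells. Reactions contained 25 nM NS2B-NS3 complex and 1.5 microM substrate in 10 mM Tris-HCl pH 8.0.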

In test [13] the target is Calcium and integrin-binding protein 1 (Homo sapiens) (UniProt Q99828). In words: Primary qHTS for Identification of Calcium Integrin Binding Protein 1 (CIB1) Competitor (AID 1508620).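 Further: GST tagged CIB1 binding a fluorescein labelled alphaIIb integrin peptide tracer; top concentration of the series differs between compounds; on the % scale 0 is the no-effect control and ±100 the full control effect.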 A digest of the protocol:
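Fluorescence polarization competition: GST-tagged CIB1 (1 uM final) preincubated with compound 15 min at room temperature, then FITC-labelled alphaIIb peptide (100 nM final) added. After 15 min at room temperature, polarization read at Ex 480/Em 540.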

For test [14], the system named is JEG-3. In words: Primary qHTS to identify gynecologic anti-cancer compounds using libraries of approved drugs and bioactive compounds (AID 1345084). Further: on the % scale 0 is the no-effect control and ±100 the full control effect; nearly all actives have a fitted effect of over 55% in size. The conditions noted are these: Gynecologic cancer cell panel viability, ATPlite luminescence, 48 h; series mostly up to 57.5 µM. A digest of the protocol:
as §1

Test [15] in a line: Primary qHTS for inhibitors of nuclear receptor binding SET domain protein 2 (NSD2) in an isogenic RCH-ACV NSD2 p.E1099K mutant (9B) (AID 1645876). Further: nearly all actives have a fitted effect of over 70% in size. Further: potency means the concentration at half of the fitted maximal effect.
Test [16] in a line: Primary qHTS for inhibitors of nuclear receptor binding SET domain protein 2 (NSD2) in an RCH-ACV wild type WT cells (2C) (AID 1645877). Further: potency means the concentration at half of the fitted maximal effect; nearly all actives have a fitted effect of over 70% in size.
The target in test [17] is Glutathione peroxidase 1 (Homo sapiens) (UniProt P07203). In words: Primary qHTS Assay for Inhibitors of Recombinant Selenoprotein Glutathione Peroxidase 1 (GPX1) (AID 1845191). Further: nearly all actives have a fitted effect of over 65% in size. A digest of the protocol: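 GR-coupled assay: compounds preincubated 30 min at room temperature with GPX1, then reaction started with CHP; final 10 nM GPX1, 1 mM GSH, 0.5 mM CHP, 0.5 mM NADPH, 100 nM GR, 0.01% BSA, pH 7.5 Tris buffer. NADPH fluorescence (340/450 nm) read at 0 and 15 min.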

Test [18] addresses Phospholipid hydroperoxide glutathione peroxidase GPX4 (Homo sapiens) (UniProt P36969). In words: Primary qHTS Assay for Inhibitors of Recombinant Selenoprotein Glutathione Peroxidase 4 (GPX4) (AID 1845192). Further: on the % scale 0 is the no-effect control and ±100 the full control effect; nearly all actives have a fitted effect of over 65% in size. The conditions noted are these: outcome: dose series up to 50 µM unless noted. A digest of the protocol:
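GR-coupled assay: recombinant GPX4 preincubated 30 min with compound at room temperature; final 200 nM GPX4, 1 mM GSH, 0.5 mM cumene hydroperoxide, 0.5 mM NADPH, 100 nM GR, 0.01% BSA, pH 7.5 Tris. NADPH fluorescence (340/450 nm) read at 0 and 15 min.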

Test [19] is described as follows: qHTS drug screen for cell cycle checkpoint inhibitors in PARPi-resistant BRCA-mutant ovarian cancer cell lines. (AID 1963452; calls by dose curve). As to conditions: PEO1/OlaR viability, CellTiter-Glo luminescence, 96 h, stronger effect = lower value. A digest of the protocol: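 PEO1, PEO4 and PEO1/OlaR ovarian cancer cells, 600 per well, exposed 96 h at 37C to a dilution series. Viability read by CellTiter-Glo luminescence, normalized to DMSO and empty wells; activity summarized as Z-AUC.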

Test [20] in a line: P-glycoprotein substrates identified in KB-8-5-11 adenocarcinoma cell line, qHTS therapeutic library screen (AID 1346987). Further: potency means the concentration at half of the fitted maximal effect; nearly all actives have a fitted effect of over 65% in size. A digest of the protocol: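 KB-8-5-11: colchicine-selected sub-line of KB-3-1 over-expressing P-gp; assay medium lacked colchicine. 72 h drug exposure at 37 degree C, CellTiter-Glo.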

Phospholipid hydroperoxide glutathione peroxidase GPX4 (Homo sapiens), sequence (P36969 whole entry, looked up): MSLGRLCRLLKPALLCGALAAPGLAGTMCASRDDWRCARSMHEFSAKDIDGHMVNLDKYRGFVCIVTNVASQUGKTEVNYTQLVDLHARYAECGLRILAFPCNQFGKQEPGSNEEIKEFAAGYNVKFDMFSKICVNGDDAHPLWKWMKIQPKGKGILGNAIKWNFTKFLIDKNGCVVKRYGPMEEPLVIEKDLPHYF
Glutathione peroxidase 1 (Homo sapiens), sequence (P07203 whole entry, looked up): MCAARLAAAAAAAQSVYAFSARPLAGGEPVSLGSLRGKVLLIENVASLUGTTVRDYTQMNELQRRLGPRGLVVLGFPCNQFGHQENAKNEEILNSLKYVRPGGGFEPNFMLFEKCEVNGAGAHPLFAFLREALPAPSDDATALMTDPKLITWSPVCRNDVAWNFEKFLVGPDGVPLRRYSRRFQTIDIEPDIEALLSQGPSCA
Calcium and integrin-binding protein 1 (Homo sapiens), sequence (Q99828 whole entry, looked up): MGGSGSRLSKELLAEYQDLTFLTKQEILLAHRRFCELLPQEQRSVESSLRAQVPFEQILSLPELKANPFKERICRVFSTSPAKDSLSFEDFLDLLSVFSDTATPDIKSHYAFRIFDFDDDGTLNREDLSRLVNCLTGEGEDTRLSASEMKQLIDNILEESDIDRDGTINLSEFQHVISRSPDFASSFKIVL

As for `COc1ccc(-c2c(C)c(C(=O)NN3CCCCC3)nn2-c2ccc(Cl)cc2Cl)cc1`, the Potency entry in test [1], in test [2], in [3], in test [4], in test [5] and in [6] was “inactive” throughout. Moreover, the Potency result in test [7], in test [8], in test [9], in test [10] and in test [11] was “inactive” throughout.
With `CN(Cc1ccc(C(=O)O)cc1)c1ccc(OCc2c(-c3c(Cl)cccc3Cl)noc2C2CC2)nc1C(F)(F)F`, the Potency was 2 µM (active) in [12] and 2.51 µM (active) in test [1]. Moreover, the result in test [13] was inactive. Besides, the Potency result in [2], in test [3], in test [5], in [6], in [7] and in test [8] was “inactive” in each case. Further, the Potency entry in test [9], in test [14], in test [10] and in test [11] was “inactive” in each case.
As to `O=C(CC1NCCC[C@H]1O)Cn1cnc2cc(Br)c(Cl)cc2c1=O` (stereo partly drawn), the Potency result in test [12], in [1], in test [15], in test [2], in test [4] and in test [5] was “inactive” each time. The Potency result in [6], in test [7], in [8], in [9], in test [14] and in [10] was “inactive” in each case. Besides, the Potency entry in [11] was “inactive”. Further, the result in [13] was inactive.
As for `COc1cc2nc(-c3cc(F)ccc3O)nc(N[C@@H]3CNC[C@H]3C(C)(C)O)c2cc1OC`, the Potency result in test [12], in test [1], in test [17], in test [18], in [2] and in [3] was “inactive” each time. The Potency entry in test [4], in [5], in [6], in [7], in test [8] and in test [9] was “inactive” in each case. Besides, the Potency result in test [14], in test [10] and in test [11] was “inactive” each time. Also, in test [13], the result was inactive. In addition, the Potency was 4.59 µM (active) and 1.48 µM (active) in test [15]; 4.09 µM (active) and 1.66 µM (active) in [16]. The Z-AUC in test [19] is -0.315 (inactive); in test [19] (measured here: PEO1 parental Z-AUC) it was -0.378; in [19] (measured here: PEO4 Z-AUC), -0.09.
Turning to `C[C@@H](O[C@H]1OCCN(Cc2n[nH]nc2CN(C)C)[C@H]1c1ccc(F)cc1)c1cc(C(F)(F)F)cc(C(F)(F)F)c1`, the Potency result in [12], in test [1], in test [17], in test [18], in test [2] and in [3] was “inactive” each time. The Potency result in [4], in [5], in test [6], in test [7], in test [8] and in test [9] was “inactive” each time. Further, the Potency entry in test [14], in test [10] and in test [11] was “inactive” throughout. Moreover, the result in test [13] was inactive. Further, the figures for the Potency in test [15] and in test [16] were 16.3 µM (active) and 14.5 µM (active), respectively.
For `C=C1C(=O)O[C@@H]2C[C@@H](C)[C@]34C[C@]5(C(=O)O[C@H]6CC(C)=C([C@H](C)CCCO)[C@H](OC(=O)C(C)CC)[C@H]65)[C@@H](C(C)=C3C[C@@H]12)[C@H]4OC(C)=O` (stereo partly drawn), the Potency in test [20] is 5.44 µM (active); in test [15] it was 2.16 µM (active). Further, the Potency entry in test [12], in test [1], in test [17], in [18], in test [2] and in [4] was “inactive” in each case. Moreover, the Potency result in test [5], in test [6], in [7], in test [8], in test [14] and in [10] was “inactive” each time. Moreover, the Potency result in [11] is “inactive”. Besides, in test [13], the result was inactive.

The values above are taken from PubChem BioAssay (NCATS).
